High-throughput results from PubChem.
This excerpt belongs to a sample that is enriched for hits.
AMPAR-TARP mod = modulators of AMPA receptor GluA2-stargazin complexes; 3.5% of 40,000 active; HEK293 GluA2+stargazin, membrane potential dye (FDSS), glutamate EC50; hits were called plate by plate, in both directions; calls only at 30 µM; O88602+P19491; AID 1259245;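 active = any of four per-well response measures lying three or more SD from its plate-wide compound average, in either direction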
Target sequence (O88602 whole entry, looked up): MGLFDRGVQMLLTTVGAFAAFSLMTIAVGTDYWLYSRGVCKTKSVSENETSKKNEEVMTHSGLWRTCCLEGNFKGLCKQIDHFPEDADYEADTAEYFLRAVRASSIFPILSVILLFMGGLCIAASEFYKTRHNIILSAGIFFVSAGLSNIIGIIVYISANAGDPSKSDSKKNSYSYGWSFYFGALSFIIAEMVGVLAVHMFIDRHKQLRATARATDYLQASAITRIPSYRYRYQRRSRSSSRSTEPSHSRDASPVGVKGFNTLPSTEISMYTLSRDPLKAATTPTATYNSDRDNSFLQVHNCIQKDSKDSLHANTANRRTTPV
Target sequence (P19491 whole entry, looked up): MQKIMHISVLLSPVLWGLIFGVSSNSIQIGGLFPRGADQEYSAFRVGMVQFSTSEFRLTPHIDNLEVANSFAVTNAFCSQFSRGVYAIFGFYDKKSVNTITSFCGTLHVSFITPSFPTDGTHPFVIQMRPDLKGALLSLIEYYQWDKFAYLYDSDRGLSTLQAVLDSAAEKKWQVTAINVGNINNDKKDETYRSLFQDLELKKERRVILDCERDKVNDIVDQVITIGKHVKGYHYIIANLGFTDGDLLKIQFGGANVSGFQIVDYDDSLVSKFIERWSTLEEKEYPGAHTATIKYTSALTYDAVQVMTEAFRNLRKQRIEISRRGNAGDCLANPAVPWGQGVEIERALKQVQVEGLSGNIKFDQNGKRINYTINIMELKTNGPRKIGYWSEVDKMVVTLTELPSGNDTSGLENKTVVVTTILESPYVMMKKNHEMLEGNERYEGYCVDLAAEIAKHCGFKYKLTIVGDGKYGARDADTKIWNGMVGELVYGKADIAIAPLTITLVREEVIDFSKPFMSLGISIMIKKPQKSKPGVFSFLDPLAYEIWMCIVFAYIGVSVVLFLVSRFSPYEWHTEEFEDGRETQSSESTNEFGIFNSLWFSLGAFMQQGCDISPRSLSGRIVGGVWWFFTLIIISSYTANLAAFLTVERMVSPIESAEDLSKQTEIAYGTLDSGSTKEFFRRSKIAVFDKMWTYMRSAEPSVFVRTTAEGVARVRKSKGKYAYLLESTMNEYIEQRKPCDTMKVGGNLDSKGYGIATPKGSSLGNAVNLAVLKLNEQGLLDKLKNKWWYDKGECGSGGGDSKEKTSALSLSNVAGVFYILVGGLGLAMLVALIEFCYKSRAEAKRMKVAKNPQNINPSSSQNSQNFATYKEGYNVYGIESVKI
GIRK2 act = Activates human GIRK2-containing potassium channels | P48051 | HEK293 GIRK2/NPY4 cells, thallium flux fluorescence | activation (% efficacy), % for hits at 37.5 µM | 34,000 tested, under 10 active | AID 1259324;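 active = primary screen hit, no activity in plain HEK293 cells, and in GIRK2-only cells above 5% efficacy rising with concentration; inactive = the rest, including fluorescent compounds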;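 also: efficacy is normalized control-subtracted fluorescence 15 s after thallium addition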
Of the large screens only hits and unclear results are named; the others gave an inactive call; ! = a repeat was not active.

COc1ccc(NC(=O)c2nnn(Cc3ccc(C)cc3)c2N)cc1OC	none
O=C(Nc1nc(-c2cccnc2)cs1)C1CCN(S(=O)(=O)c2cccs2)CC1	none (no result: GIRK2 act)
Cc1ccnc(Nc2ccc(NCCNS(=O)(=O)c3ccc(F)cc3)nn2)c1	AMPAR-TARP mod active
O=C(NCC(O)(c1ccccc1)C(F)(F)F)c1ccc(Cl)c(Cl)c1 (stereo not given)	none
CCc1ccc(S(=O)(=O)NCCCn2nc(-c3ccccc3)ccc2=O)s1	none
CCOc1ccc(-n2nnnc2SC(C)C(=O)Nc2cccc(OC)c2)cc1 (stereo not given)	AMPAR-TARP mod active (no result: GIRK2 act)
COc1ccccc1CNC(=O)C(=O)NCCC1CCCCN1S(=O)(=O)c1ccc(F)cc1 (stereo not given)	none (no result: GIRK2 act)
CCOC(=O)CC(=O)CSc1c(C)cnc2c1c(=O)n(C)c(=O)n2C	none
O=C(NCCOc1ccc(F)cc1)c1ccccc1Cl	none
Cc1ccc(S(=O)(=O)N(C)CC(=O)N2CCCCC2)cc1	none (no result: GIRK2 act)
Cc1ccc(C(=O)N2CCN(c3nc(C)cc(N4CCCC4)n3)CC2)cc1	AMPAR-TARP mod active (no result: GIRK2 act)
COc1ccc(Cl)cc1S(=O)(=O)NCCOc1ccc(-c2ccccc2)nn1	none
CC(=O)Nc1cccc(NC(=O)C(=O)NCCCN(C)C)c1	AMPAR-TARP mod active (no result: GIRK2 act)
O=C(N1CCC(Cn2cccn2)CC1)C1(c2ccccc2)CCOCC1	AMPAR-TARP mod active
Cc1ccc(NS(=O)(=O)c2ccccc2)c(C(=O)c2ccccc2)c1	AMPAR-TARP mod active (no result: GIRK2 act)
Cc1ccc(S(=O)(=O)N2CCCc3cc(NC(=O)c4ccccc4)ccc32)cc1	none (no result: GIRK2 act)
CCOc1ccccc1C(=O)NC1CC(=O)N(c2ccc(C)c(C)c2)C1 (stereo not given)	AMPAR-TARP mod active (no result: GIRK2 act)
Cc1nc2ccccn2c1C(=O)NCC1CCN(C(=O)COc2ccccc2)CC1	none
COc1ccc(S(=O)(=O)Nc2ccc3c(c2)N(C(=O)C2CC2)CC3)cc1	none
COc1ccc(NC(=O)CCc2csc(NS(=O)(=O)c3ccc(C)cc3)n2)c(OC)c1	none
Cc1cc(NC(=O)c2c(F)cccc2F)n(-c2nc3c(cnn3-c3cccc(Cl)c3)c(=O)[nH]2)n1	none
CC(=O)N1CCc2c(sc3nc(SCc4cccc([N+](=O)[O-])c4)n(Cc4ccco4)c(=O)c23)C1	AMPAR-TARP mod active
CCC(=O)Nc1sc(SCC(N)=O)nc1-c1ccccc1	none
COC(=O)N1CC(=O)Nc2ccccc21	none
COc1ccc(Nc2nc(N3CCCC3)c3ccccc3n2)cc1	AMPAR-TARP mod active (no result: GIRK2 act)
CCOc1ccc(-c2ccc(OCCNS(=O)(=O)c3ccccc3)nn2)cc1	none
CCOC(=O)Cn1c(=O)c2c(nc(-n3nc(C)c(C)c3C)n2CC)n(C)c1=O	none (no result: GIRK2 act)
Cc1ccccc1NC(=O)Cn1c(Cc2ccccc2)nc2ccccc21	AMPAR-TARP mod active
CCOC(=O)C1CCN(C(=O)Nc2cccc(F)c2)CC1	none (no result: GIRK2 act)
COc1ccc(S(=O)(=O)N2CCC(C(=O)Nc3ccc(F)cc3)CC2)cc1	none
O=C(NCC1(c2cccs2)CCOCC1)c1cnc2ccccc2n1	none
COc1cc(CSc2c(CC(C)C)cnc3c2c(=O)n(C)c(=O)n3C)cc(OC)c1	AMPAR-TARP mod active (no result: GIRK2 act)
CCc1ccc(S(=O)(=O)NCC2CCN(C3CCCC3)CC2)s1	AMPAR-TARP mod active
O=C(NCCc1ccccc1)Nc1cccc(N2CCCCC2=O)c1	none
COc1ccc(-c2nsc(C(=O)N3CCN(C4CCCCC4)CC3)c2N)cc1	none (no result: AMPAR-TARP mod)
COc1ccc(S(=O)(=O)CCC(=O)Nc2ccccc2Oc2ccccc2)cc1	none
COc1ccc(NC(=O)CS(=O)(=O)Cc2ccccc2)c2ccccc12	none
CC(=O)Nc1ccc2c(c1)CC(=O)N2C	none (no result: GIRK2 act)
COc1cccc(CCNC(=O)CC2CCCCN2S(=O)(=O)c2ccccc2)c1 (stereo not given)	none (no result: GIRK2 act)
O=C(Cn1cnc(-c2cccs2)cc1=O)N1CCN(c2ccc(C(F)(F)F)cn2)CC1	none
COc1cc(/C=C/C(=O)N2CCC(C)CC2)ccc1OCc1ccccc1	AMPAR-TARP mod active!
C=CCn1c(=O)c2c(nc3n(-c4cc(OC)ccc4OC)c(-c4ccccc4)cn23)n(C)c1=O	none
C=CCN1CC(c2nc3ccccc3n2Cc2c(F)cccc2Cl)CC1=O (stereo not given)	none (no result: GIRK2 act)
CCOC(=O)c1ccc(S(=O)(=O)NCCOc2ccc(-c3ccccc3)nn2)cc1	AMPAR-TARP mod active
CCCCN1CC(c2nc3ccccc3n2CCOc2cccc(OC)c2)CC1=O (stereo not given)	none (no result: GIRK2 act)
O=C(CCCc1ccccc1)Nc1ccc(CC(=O)NC2CC2)cc1	none
COC(=O)c1ccc(CN(c2ccccc2)S(=O)(=O)c2ccc3nncn3c2)o1	none
COc1ccc(CCC(=O)Nc2cccc(-n3c(C)nc4ccccc4c3=O)c2)cc1	AMPAR-TARP mod active (no result: GIRK2 act)
CN1CCc2c(sc(NC(=O)/C=C\c3ccccc3)c2-c2nc3ccccc3s2)C1	none (no result: GIRK2 act)
COc1cc(/C=C/C(=O)N2CCCCCC2)ccc1OCc1ccccc1	none
COCCNC(=O)Cc1ccc(NC(=O)c2cccc(C(F)(F)F)c2)cc1	none
COc1cc(C(=O)Nc2cc3c4c(c2)CC(=O)N4CCC3)cc(OC)c1OC	none
O=S(=O)(Cc1cccc(F)c1)NCC(O)(c1ccccc1)C1CC1 (stereo not given)	none
CSc1nn(CC(=O)Nc2ccc(Cl)cc2)c(N)c1S(=O)(=O)c1ccccc1	AMPAR-TARP mod active (no result: GIRK2 act)
Cc1ccc(CNC(=O)CSc2nnc(-c3ccncc3)o2)cc1	none
Cc1c(C)n2c3c(=O)n(C)c(=O)n(C)c3nc2n1CC(O)CO (stereo not given)	AMPAR-TARP mod active
CC(C(=O)NCCc1cccs1)n1nnc2ccccc2c1=O (stereo not given)	none
O=C(CCc1csc(NC(=O)c2ccc(F)cc2)n1)NCC1CCCCC1	none
CCOc1cc(C(=O)Nc2ccc3c(c2)CCCN3C(C)=O)cc(OCC)c1OCC	none (no result: GIRK2 act)
Cc1ccccc1NC(=O)C(=O)NCCc1ccc2c(c1)CCCN2C	none (no result: GIRK2 act)
NC(=O)Cn1nc(-c2ccco2)ccc1=O	none
O=C(CSc1nnc(CCn2ccc(=O)[nH]c2=O)o1)Nc1ccccc1O	none
CCOC(=O)c1scc(-c2ccc(C)cc2)c1S(=O)(=O)N1CCN(c2ccccn2)CC1	AMPAR-TARP mod active
COc1cccc(NC(=O)c2ccc(=O)n(Cc3cccc([N+](=O)[O-])c3)c2)c1	none
Cc1ccnc(Nc2ccc(NCCNC(=O)c3ccc(Oc4ncccn4)cc3)nn2)c1	none
CCS(=O)(=O)N1CCCc2cc(NC(=O)Nc3cc(Cl)ccc3OC)ccc21	AMPAR-TARP mod active
CC(C)S(=O)(=O)c1ccc(CC(=O)N2CCC(c3ccsc3)CC2)cc1	AMPAR-TARP mod active
O=C(NCCCc1ccccc1)C(=O)Nc1ccc(N2CCCS2(=O)=O)cc1	none (no result: GIRK2 act)
Cc1ccc(CC(=O)Nc2ccc(O)c(-c3nc4ccccc4s3)c2)cc1	none
COc1cccc(C(=O)N2CCN(c3ncnc4c3nnn4-c3ccc(C)cc3)CC2)c1OC	none (no result: GIRK2 act)
COCCN1CCC(CNC(=O)c2c(C)cc(C)cc2C)CC1	none (no result: AMPAR-TARP mod)
c1ccc(CNc2nc(N3CCOCC3)nc3ccccc23)cc1	AMPAR-TARP mod active (no result: GIRK2 act)
